Compound activity: PubChem BioAssay, National Center for Advancing Translational Sciences (NCATS)
IL-1B inflam inh: blocks inflammasome-driven IL-1 beta release; THP-1 LPS/ATP IL-1B secretion, AlphaLISA, 16 h; stronger effect = lower value; activity change, % at 57.5 µM; 360,000 compounds, 4.7% hits; AID 743279; in the data active = activity change below about -50%; inconclusive = mostly about -30% to -49%
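THP-1 cells pretreated 1 hr with compounds (up to 57.5 uM final), then stimulated with LPS (250 ng/mL final) plus ATP (1.25 mM final); secreted IL-1B measured by AlphaLISA after 16 hr, decreased signal indicating inhibition.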
TGFb SMAD3 inh: TGF-b pathway inhibition; 410,000 compounds, 1.2% hits; Potency, µM (highest dose often 46.1 µM), most hits filed as inhibitors; HepG2 CAGA-GFP TGF-b/SMAD3 reporter, GFP fluorescence, 18 h; TGF-beta stimulated, 500 pg/mL final; note: nearly all actives have a fitted effect of over 65% in size
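Smad-responsive CAGA-GFP expression was quantified in HEPG2 cells exposed to compounds and 500 pg/mL final TGF-beta for 18 h at 37 degrees C; unstimulated wells defined full inhibition.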
HepG2 viability: counter-screen for TGF-b inhibitors: cytotoxicity in HepG2 cells. Potency, µM (doses to about 46.1 µM), usual class: cytotoxic. HepG2 CAGA-GFP viability, ATP luminescence, 18 h. 410,000 compounds, 0.76% hits
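HepG2 CAGA-GFP cells (1000/well, DMEM with 1% FBS) received compound, then TGF-beta at 500 pg/mL final, and were incubated 18 hours at 37 degrees C. Viability was read by CellTiter-Glo luminescence. Media-only wells were set as complete cell-killing and DMSO as no toxicity.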
TDP1 cell noCPT: qHTS for Inhibitors of human tyrosyl-DNA phosphodiesterase 1 (TDP1): qHTS in cells in absence of CPT | DT40 Tdp1-/- hTDP1 cells, no CPT, ATP luminescence, 48 h | Potency, µM (doses to about 46.2 µM), actives largely listed as inhibitors | 420,000 compounds, 15% hits | AID 686978, 2013; note: nearly all actives have a fitted effect of over 55% in size
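Chicken DT40 Tdp1-/- cells complemented with human TDP1, screened without camptothecin (DMSO vehicle only), 400 cells/well. Compounds pin-transferred, cells incubated at 37 °C for at least 48 hr. Growth read as ATP-dependent luminescence (CellTiter-Glo, 30 min at RT).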
DT40 TDP1 CPT: DT40-hTDP1 cell growth loss with CPT; AID 686979; 420,000 compounds, 12% hits; Potency, µM (titrated, usually from 46.2 µM), hits mostly inhibitors; chicken DT40 Tdp1-/-;hTDP1 cells + 20 nM CPT, ATP luminescence, 48 h; note: nearly all actives have a fitted effect of over 55% in size
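Cell growth measured by CellTiter-Glo luminescence after a minimum 48 h, 37 C compound exposure with 20 nM CPT in Tdp1-knockout DT40 cells stably expressing hTDP1, seeded 400/well; qHTS titration format.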
ASM inhibitor: inhibitors of human secretory acid sphingomyelinase; P17405; placental ASM, HMU-PC fluorogenic substrate, 60 min; Potency, µM (doses to about 57.5 µM), most hits filed as inhibitors; 340,000 compounds, 0.006% hits; AID 504937
Target sequence (P17405 47-631 limits assumed): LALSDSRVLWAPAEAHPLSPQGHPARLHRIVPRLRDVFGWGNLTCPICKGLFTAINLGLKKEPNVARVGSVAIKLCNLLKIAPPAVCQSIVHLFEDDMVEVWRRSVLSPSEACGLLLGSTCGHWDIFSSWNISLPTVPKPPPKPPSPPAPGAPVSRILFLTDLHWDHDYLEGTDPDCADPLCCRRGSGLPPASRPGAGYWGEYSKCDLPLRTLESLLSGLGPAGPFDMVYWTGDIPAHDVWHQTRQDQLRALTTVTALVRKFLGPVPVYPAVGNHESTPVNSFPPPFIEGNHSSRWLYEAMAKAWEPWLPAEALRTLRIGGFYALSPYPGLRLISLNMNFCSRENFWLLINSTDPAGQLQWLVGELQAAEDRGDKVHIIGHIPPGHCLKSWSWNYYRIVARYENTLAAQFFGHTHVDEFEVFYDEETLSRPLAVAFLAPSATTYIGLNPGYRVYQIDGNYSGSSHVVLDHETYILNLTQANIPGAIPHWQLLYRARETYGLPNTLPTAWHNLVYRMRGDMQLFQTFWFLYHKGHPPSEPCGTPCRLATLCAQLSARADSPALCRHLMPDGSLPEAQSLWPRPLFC
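Steps: dispense placental human ASM, pin compound, wait 10 min at room temperature, add HMU-PC0 substrate at 9 uM final, incubate 60 min at 37 °C, add stop solution raising pH to 10, read fluorescence.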
Numbers stand for hits. Rows were chosen to be rich in hits. Some 19% of all compounds tested hit in one or more screens of this group. Unless noted, calls come from the whole dose curve; as a rule, active = well fitted curve in the direction sought with a large enough effect; inconclusive = small, poorly fitted or top-dose-only effect, or another doubt; inactive = no such curve, though single readings can be large; an effect the other way counts as inactive or inconclusive.

For CCN(CC)S(=O)(=O)c1ccc(N2CCOCC2)c(NC(=O)c2cc(=O)[nH]c3ccccc23)c1 the results were IL-1B inflam inh inactive, TGFb SMAD3 inh inactive, HepG2 viability inactive, TDP1 cell noCPT inactive, DT40 TDP1 CPT inactive and ASM inhibitor inactive.
`COC(=O)N1C/C=C\C(c2ccc(OC)cc2)N(Cc2ccc(F)cc2)C(=O)C1` (stereo not given) gave IL-1B inflam inh inactive, TGFb SMAD3 inh inactive, HepG2 viability inactive, TDP1 cell noCPT inactive, DT40 TDP1 CPT inactive and ASM inhibitor inactive.
CC1=CC(C)(C)n2c(O)c(N=N)c3cc(C)cc1c32 was read as IL-1B inflam inh -60.4, TGFb SMAD3 inh inconclusive, HepG2 viability inactive, TDP1 cell noCPT 23.1µM, DT40 TDP1 CPT inconclusive and ASM inhibitor inactive.
`O=C(CSc1nccc(=O)[nH]1)NC1CCCC1` gave IL-1B inflam inh inactive, TGFb SMAD3 inh inactive, HepG2 viability inactive, TDP1 cell noCPT inactive, DT40 TDP1 CPT inactive and ASM inhibitor inactive.
Screening CCCNC(=O)c1ccc(-n2c(-c3ccccc3)cc3c2CCCCC3)cc1 returned TGFb SMAD3 inh inactive, HepG2 viability inactive, TDP1 cell noCPT 20.6µM and DT40 TDP1 CPT 18.4µM.
Screening CCCCCCC1CC(CC(=O)Nc2ccc([N+](=O)[O-])cc2)C(=O)O1 (stereo not given) returned IL-1B inflam inh -61, TGFb SMAD3 inh inconclusive, HepG2 viability inactive, TDP1 cell noCPT inconclusive, DT40 TDP1 CPT 18µM and ASM inhibitor inconclusive.
For COC1=C(OC)C(=O)C(Sc2ccc3ccccc3c2)=CC1=O the results were IL-1B inflam inh -104, TGFb SMAD3 inh inconclusive, HepG2 viability inactive, TDP1 cell noCPT 1.3µM, DT40 TDP1 CPT 1.3µM and ASM inhibitor inactive.
`CCOC(=O)c1c(NC(=O)/C=C\C(=O)O)sc(C)c1-c1ccccc1` gave IL-1B inflam inh -99, TGFb SMAD3 inh inactive, HepG2 viability inactive, TDP1 cell noCPT inconclusive, DT40 TDP1 CPT inconclusive and ASM inhibitor inactive.
CCCCCn1c(CN2CCN(c3cccc(Cl)c3)CC2)nc2c1c(=O)[nH]c(=O)n2C was read as IL-1B inflam inh inactive, TGFb SMAD3 inh inconclusive, HepG2 viability inactive, TDP1 cell noCPT inconclusive, DT40 TDP1 CPT 20.6µM and ASM inhibitor inconclusive.
For CCOc1cc(Br)c(C(C)NC(=O)c2cccnc2)cc1OCC (stereo not given) the results were IL-1B inflam inh inactive, TGFb SMAD3 inh inactive, HepG2 viability inactive, TDP1 cell noCPT 23µM, DT40 TDP1 CPT 18µM and ASM inhibitor inactive.
Screening CNC(=S)N/N=C/c1c(C)c(C(=O)c2ccc(F)cc2)n2ccccc12 returned IL-1B inflam inh inactive, TGFb SMAD3 inh inactive, HepG2 viability inactive, TDP1 cell noCPT inconclusive, DT40 TDP1 CPT inconclusive and ASM inhibitor inactive.
`CC1C(=O)N(Cc2cn(Cc3ccco3)nn2)CCS(=O)(=O)N1Cc1ccc(-c2cccc(N(C)C)c2)cc1` (stereo not given) gave IL-1B inflam inh inactive, TGFb SMAD3 inh inactive, HepG2 viability inactive, TDP1 cell noCPT 16.4µM and DT40 TDP1 CPT 25.9µM.
For COc1ccc(NC(=O)C2C(c3ccccc3)C2(Cl)Cl)cc1 (stereo not given) the results were IL-1B inflam inh inactive, TGFb SMAD3 inh inactive, HepG2 viability inactive, TDP1 cell noCPT inconclusive, DT40 TDP1 CPT inconclusive and ASM inhibitor inactive.
`CCN(CC)c1ccc(/C=N/NC(=O)c2ccco2)cc1` gave IL-1B inflam inh inactive, TGFb SMAD3 inh inconclusive, HepG2 viability inactive, TDP1 cell noCPT 3.26µM, DT40 TDP1 CPT inconclusive and ASM inhibitor inactive.
For COc1ccc(CCNC(=O)c2cc(S(=O)(=O)N3CCCCC3)ccc2Cl)cc1 the results were IL-1B inflam inh inactive, TGFb SMAD3 inh inactive, HepG2 viability inactive, TDP1 cell noCPT 16µM, DT40 TDP1 CPT 26µM and ASM inhibitor inactive.
Screening COCc1[nH]nc2c1C(c1sccc1C)C(C#N)=C(N)O2 (stereo not given) returned IL-1B inflam inh -81, TGFb SMAD3 inh inactive, HepG2 viability inactive, TDP1 cell noCPT inconclusive, DT40 TDP1 CPT inactive and ASM inhibitor inactive.
COc1ccccc1-c1nc2ccccc2n(CC(C)C)c1=O was read as IL-1B inflam inh inactive, TDP1 cell noCPT inconclusive and DT40 TDP1 CPT inconclusive.
For CC1(C)CC(Nc2ccc(Nc3ccccc3)cc2)CC(C)(C)N1 the results were IL-1B inflam inh -81.0, TGFb SMAD3 inh inactive, HepG2 viability inactive, TDP1 cell noCPT 4.61µM, DT40 TDP1 CPT 16.4µM and ASM inhibitor inactive.
Screening N#Cc1nc(COc2ccc(F)cc2)oc1N1CCN(Cc2ccccc2)CC1 returned IL-1B inflam inh inconclusive, TGFb SMAD3 inh inconclusive, HepG2 viability inactive, TDP1 cell noCPT inconclusive, DT40 TDP1 CPT inconclusive and ASM inhibitor inactive.
Screening CCS(=O)(=O)N1CCC(C(=O)NCCc2ccc(C)cc2)CC1 returned IL-1B inflam inh inactive, TGFb SMAD3 inh inactive, HepG2 viability inactive, TDP1 cell noCPT inactive, DT40 TDP1 CPT inactive and ASM inhibitor inactive.
For Cc1cccc(-n2nc([N+](=O)[O-])c(=NCc3cccnc3)n2O)c1 the results were IL-1B inflam inh inactive, TGFb SMAD3 inh inconclusive, HepG2 viability inactive, TDP1 cell noCPT inconclusive, DT40 TDP1 CPT 11.6µM and ASM inhibitor inactive.
Screening COc1cc2cc[n+]3cc4c(OC)c(OC)ccc4cc3c2cc1OC returned TDP1 cell noCPT 2.9µM and DT40 TDP1 CPT 2.3µM.
COc1cc(NC(=O)c2ccc(NC(=O)N3CCSc4ncccc43)cc2)cc(OC)c1 was read as TGFb SMAD3 inh inactive, HepG2 viability inactive, TDP1 cell noCPT 13µM and DT40 TDP1 CPT 14.6µM.
`C[n+]1cn(CC(O)COCc2ccccc2)c2ccccc21` (stereo not given) gave IL-1B inflam inh inactive, TGFb SMAD3 inh inactive, HepG2 viability inactive, TDP1 cell noCPT inconclusive, DT40 TDP1 CPT inconclusive and ASM inhibitor inactive.
CCCCOc1ncnc2c1[nH]c1ccccc12 was read as IL-1B inflam inh inactive, TGFb SMAD3 inh inactive, HepG2 viability inactive, TDP1 cell noCPT 7.3µM, DT40 TDP1 CPT 10µM and ASM inhibitor inactive.
O=C1C(Cl)=C(NCCN2CCCCC2)C(=O)c2ccccc21 was read as IL-1B inflam inh -100.7, TGFb SMAD3 inh 1.58µM, HepG2 viability inactive, TDP1 cell noCPT inconclusive, DT40 TDP1 CPT 4.11µM and ASM inhibitor inactive.
CCN(CC)CCNC(=O)c1cc2c(=O)n(C)c3ccccc3c2n1C was read as IL-1B inflam inh inconclusive, TGFb SMAD3 inh inactive, HepG2 viability inactive, TDP1 cell noCPT inconclusive, DT40 TDP1 CPT inconclusive and ASM inhibitor inactive.
